For some assays here: Entries with a potency or affinity are not part of this list.
Columns and labels:
Parameters in all cases: scale not given: direction of the effect not stated beside the values
[1] = target: Protein translocase subunit SecA (Escherichia coli (strain K12)) (UniProt P10408); assay: Assay to Identify E. coli SecA ATPase Inhibitors; type: functional; conditions: 30 µM
[2] = target: T1, Ubiquitin-activating enzyme e1, putative (Leishmania donovani (strain BPK282A1)) (UniProt E9BSI1); assay: Leishmania donovani Ubiquitin Activating Enzyme (LdE1); type: functional; conditions: 30 µM
T1 sequence (whole entry): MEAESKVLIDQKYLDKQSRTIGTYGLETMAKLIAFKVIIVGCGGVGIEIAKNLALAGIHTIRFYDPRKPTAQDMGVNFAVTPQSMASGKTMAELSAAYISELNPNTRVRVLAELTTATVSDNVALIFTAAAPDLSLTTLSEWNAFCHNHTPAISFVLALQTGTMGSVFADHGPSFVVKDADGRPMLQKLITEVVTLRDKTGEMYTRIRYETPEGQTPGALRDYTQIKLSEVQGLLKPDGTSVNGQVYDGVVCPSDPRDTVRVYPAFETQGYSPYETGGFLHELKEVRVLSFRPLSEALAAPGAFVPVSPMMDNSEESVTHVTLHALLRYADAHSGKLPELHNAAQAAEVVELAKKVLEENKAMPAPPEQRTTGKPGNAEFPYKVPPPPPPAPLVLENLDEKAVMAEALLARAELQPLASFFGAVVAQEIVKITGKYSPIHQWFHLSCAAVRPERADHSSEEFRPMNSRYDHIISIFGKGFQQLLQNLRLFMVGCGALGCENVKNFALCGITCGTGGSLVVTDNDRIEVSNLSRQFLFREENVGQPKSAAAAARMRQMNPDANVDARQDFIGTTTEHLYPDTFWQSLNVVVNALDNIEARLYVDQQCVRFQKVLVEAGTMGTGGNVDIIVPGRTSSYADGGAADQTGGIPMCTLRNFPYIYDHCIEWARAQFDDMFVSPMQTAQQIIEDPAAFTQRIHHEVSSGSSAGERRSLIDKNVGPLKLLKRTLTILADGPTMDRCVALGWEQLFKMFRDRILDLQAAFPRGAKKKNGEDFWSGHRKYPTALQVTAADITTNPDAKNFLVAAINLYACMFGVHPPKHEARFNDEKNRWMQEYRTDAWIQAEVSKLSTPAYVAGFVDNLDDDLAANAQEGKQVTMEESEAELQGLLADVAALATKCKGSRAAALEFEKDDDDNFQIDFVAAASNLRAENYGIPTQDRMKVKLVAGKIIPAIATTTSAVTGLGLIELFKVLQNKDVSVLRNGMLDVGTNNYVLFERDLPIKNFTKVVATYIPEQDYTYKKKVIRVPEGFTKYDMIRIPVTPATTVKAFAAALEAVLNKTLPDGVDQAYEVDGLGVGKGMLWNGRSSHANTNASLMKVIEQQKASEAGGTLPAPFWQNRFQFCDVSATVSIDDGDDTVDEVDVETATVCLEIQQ

[3] = target: AMP-activated protein kinase, AMPK (Homo sapiens) (UniProt P54646+O43741+P54619+Q9UGJ0+Q9Y478+Q13131+Q9UGI9); assay: AMP-dependent Kinase enzyme assay. An in vitro enzyme assay that detects ADP turnover that is directly proportional to AMPK activity. This uses naive AMPK that is activated during the assay with MK-8722; type: functional; conditions: 30 µM
[4] = target: Sialic acid-binding Ig-like lectin 9 (Homo sapiens) (UniProt Q9Y336); assay: Hs-Siglec9 ALPHAscreen SOP 20170721; conditions: 10 µM
[5] = system: Trypanosoma cruzi; assay: Trypanosoma cruzi phosphomannomutase and mannose-1-phosphate guanylyltransferase assay; type: functional; conditions: 10 µM
[6] = target: T2, Arginase-2, mitochondrial (Homo sapiens) (UniProt P78540); assay: in vitro enzyme assay to detect the production of urea directly proportional to the activity of Arginase II; type: functional; conditions: 33.3 µM; further: in the data most compounds retested in dose-response had high values
T2 sequence (whole entry): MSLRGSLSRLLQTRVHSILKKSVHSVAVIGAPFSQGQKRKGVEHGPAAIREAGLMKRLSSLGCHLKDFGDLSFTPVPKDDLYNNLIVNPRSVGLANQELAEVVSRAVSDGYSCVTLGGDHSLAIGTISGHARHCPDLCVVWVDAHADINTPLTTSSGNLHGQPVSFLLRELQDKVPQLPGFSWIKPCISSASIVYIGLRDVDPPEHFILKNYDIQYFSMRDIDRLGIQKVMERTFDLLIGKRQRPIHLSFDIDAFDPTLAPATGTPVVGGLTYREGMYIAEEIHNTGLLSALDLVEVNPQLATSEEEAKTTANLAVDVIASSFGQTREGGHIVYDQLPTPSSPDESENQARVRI

[7] = target: T3, Proteasome subunit beta (Trypanosoma cruzi) (UniProt O96673); assay: Trypanosoma cruzi proteasome chymotrypsin-like activity (TcProtChymo) assay.; further: in the data most compounds retested in dose-response had high values; type: functional; conditions: 9.37 µM
T3 sequence (whole entry): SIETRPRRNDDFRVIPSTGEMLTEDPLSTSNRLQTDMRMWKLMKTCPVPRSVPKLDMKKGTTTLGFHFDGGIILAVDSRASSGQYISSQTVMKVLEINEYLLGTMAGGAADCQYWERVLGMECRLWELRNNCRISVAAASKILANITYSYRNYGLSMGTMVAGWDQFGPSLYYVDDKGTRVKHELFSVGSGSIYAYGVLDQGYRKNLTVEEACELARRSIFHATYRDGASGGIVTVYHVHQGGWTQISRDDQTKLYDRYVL

[8] = species: Homo sapiens; assay: To identify inhibition of the IFN signalling (Jak-Stat) pathway via expression of an eGFP reporter gene under the control of an IFN-stimulated response element (ISRE) containing MxA promoter.; type: functional; conditions: 30 µM
[9] = target: T4, Tyrosyl-tRNA synthetase, putative (Trypanosoma cruzi (strain CL Brener)) (UniProt Q4DSP6); assay: Trypanosoma cruzi tyrosyl tRNA synthetase (TcYRS) _High Tyrosine SOP; type: functional; conditions: 30 µM; further: in the data most compounds retested in dose-response had high values
T4 sequence (whole entry): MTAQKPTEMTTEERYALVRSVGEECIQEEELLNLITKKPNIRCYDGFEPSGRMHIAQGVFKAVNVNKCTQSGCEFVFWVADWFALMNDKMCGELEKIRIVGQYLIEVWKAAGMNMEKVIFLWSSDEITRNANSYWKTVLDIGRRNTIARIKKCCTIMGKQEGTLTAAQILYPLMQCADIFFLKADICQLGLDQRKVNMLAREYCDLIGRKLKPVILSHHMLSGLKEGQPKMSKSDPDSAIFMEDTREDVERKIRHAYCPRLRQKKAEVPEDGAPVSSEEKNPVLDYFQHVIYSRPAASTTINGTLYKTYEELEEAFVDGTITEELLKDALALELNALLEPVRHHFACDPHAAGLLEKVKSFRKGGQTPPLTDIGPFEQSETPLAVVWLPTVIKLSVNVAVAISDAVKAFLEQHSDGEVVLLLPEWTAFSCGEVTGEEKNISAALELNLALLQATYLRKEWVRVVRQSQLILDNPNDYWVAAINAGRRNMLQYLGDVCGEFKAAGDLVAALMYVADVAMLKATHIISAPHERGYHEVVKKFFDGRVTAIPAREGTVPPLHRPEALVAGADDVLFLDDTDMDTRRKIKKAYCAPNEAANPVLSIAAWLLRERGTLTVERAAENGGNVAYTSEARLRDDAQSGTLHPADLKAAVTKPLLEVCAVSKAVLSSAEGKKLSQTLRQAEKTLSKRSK

[10] = target: T4, Tyrosyl-tRNA synthetase, putative (Trypanosoma cruzi (strain CL Brener)); assay: Trypanosoma cruzi tyrosyl tRNA synthetase (TcYRS) SOP; type: functional; conditions: 30 µM
[11] = target: Chromo domain-containing protein 1 (Saccharomyces cerevisiae (strain ATCC 204508 / S288c) (Baker's yeast)) (UniProt P32657); assay: ScCHD-1 Enzyme Inhibition Assay; type: functional; conditions: 30 µM; further: in the data most compounds retested in dose-response had high values
Sequence of Chromo domain-containing protein 1 (Saccharomyces cerevisiae (strain ATCC 204508 / S288c) (Baker's yeast)) (P32657 whole entry, the tested form may be a part): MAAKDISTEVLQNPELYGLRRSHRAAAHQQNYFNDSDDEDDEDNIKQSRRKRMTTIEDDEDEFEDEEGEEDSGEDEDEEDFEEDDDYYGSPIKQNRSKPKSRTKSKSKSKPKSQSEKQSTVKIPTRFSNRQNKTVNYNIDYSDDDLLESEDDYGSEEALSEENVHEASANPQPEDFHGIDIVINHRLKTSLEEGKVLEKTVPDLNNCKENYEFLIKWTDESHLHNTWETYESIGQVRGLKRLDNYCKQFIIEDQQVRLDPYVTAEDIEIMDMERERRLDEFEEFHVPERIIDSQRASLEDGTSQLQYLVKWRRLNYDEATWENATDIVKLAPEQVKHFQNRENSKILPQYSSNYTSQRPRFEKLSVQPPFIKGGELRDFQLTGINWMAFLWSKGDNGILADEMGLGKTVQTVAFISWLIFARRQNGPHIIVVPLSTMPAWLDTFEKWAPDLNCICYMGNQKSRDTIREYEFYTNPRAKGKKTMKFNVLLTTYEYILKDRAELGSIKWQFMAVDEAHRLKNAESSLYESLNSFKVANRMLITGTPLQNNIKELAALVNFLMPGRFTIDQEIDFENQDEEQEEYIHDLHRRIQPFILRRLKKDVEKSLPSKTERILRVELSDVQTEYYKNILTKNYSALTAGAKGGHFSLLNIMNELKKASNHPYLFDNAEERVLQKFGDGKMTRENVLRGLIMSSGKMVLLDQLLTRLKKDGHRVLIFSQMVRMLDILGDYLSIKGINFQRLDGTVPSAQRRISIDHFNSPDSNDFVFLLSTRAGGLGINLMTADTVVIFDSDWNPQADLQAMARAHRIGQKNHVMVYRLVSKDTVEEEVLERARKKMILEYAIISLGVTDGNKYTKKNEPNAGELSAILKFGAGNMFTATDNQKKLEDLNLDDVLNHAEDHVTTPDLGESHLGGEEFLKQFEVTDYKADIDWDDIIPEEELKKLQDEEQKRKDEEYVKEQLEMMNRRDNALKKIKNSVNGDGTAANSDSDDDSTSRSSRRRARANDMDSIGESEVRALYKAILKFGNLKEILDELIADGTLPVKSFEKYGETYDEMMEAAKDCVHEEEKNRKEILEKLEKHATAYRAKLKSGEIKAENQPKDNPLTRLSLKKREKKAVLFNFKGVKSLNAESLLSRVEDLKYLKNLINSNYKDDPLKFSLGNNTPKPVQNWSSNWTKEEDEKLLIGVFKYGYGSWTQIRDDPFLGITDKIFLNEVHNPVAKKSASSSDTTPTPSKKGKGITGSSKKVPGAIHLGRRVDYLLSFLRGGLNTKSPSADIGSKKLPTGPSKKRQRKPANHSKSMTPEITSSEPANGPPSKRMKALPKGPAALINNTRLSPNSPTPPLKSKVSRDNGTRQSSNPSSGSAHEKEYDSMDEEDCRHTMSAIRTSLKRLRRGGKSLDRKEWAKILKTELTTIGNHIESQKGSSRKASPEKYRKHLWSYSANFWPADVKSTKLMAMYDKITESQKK

Sequence of Protein translocase subunit SecA (Escherichia coli (strain K12)) (P10408 whole entry): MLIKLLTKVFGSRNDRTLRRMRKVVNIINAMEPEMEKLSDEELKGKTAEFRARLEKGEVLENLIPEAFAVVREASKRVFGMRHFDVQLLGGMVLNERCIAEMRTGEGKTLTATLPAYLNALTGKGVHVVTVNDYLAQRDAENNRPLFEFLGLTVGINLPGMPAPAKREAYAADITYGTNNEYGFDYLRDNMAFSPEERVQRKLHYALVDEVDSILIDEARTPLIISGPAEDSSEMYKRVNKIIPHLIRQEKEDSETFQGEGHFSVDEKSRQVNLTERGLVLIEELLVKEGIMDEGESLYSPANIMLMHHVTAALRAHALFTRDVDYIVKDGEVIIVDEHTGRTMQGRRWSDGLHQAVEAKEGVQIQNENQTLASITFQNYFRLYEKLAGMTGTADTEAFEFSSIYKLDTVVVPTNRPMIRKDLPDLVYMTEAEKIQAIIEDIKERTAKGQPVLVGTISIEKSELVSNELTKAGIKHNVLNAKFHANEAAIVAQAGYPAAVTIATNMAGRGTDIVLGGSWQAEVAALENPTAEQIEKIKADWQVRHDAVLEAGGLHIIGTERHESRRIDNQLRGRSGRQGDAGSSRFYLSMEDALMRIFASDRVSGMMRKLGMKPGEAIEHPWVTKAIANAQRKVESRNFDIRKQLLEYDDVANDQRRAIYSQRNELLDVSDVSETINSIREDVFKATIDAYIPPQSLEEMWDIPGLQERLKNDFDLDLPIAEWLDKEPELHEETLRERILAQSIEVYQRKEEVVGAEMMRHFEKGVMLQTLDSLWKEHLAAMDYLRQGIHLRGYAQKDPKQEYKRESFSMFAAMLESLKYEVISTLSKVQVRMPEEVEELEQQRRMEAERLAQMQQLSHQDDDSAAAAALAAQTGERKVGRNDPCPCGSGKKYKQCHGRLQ
Sequence of Sialic acid-binding Ig-like lectin 9 (Homo sapiens) (Q9Y336 whole entry): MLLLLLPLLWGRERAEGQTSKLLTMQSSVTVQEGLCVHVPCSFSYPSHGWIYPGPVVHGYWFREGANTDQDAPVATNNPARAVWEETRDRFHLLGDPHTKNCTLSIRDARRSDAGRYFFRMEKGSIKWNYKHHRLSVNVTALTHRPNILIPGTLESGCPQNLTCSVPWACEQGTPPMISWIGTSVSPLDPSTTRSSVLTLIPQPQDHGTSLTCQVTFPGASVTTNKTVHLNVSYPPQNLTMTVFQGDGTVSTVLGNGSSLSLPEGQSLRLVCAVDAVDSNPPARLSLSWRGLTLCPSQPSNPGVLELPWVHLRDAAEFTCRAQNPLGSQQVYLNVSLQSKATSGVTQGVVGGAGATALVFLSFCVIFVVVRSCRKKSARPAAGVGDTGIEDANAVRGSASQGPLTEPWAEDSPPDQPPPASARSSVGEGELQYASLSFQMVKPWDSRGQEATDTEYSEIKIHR

Row | Structure (SMILES) | Percent Effect [1] | Percent Effect [2] | Percent Effect [3] | Percent Effect [4] | Percent Effect [5] | Percent Effect [6] | Percent Effect [7] | Percent Effect [8] | Percent Effect [9] | Percent Effect [10] | Percent Effect [11]
1 | CCC(=O)N1CCC(c2nc3ccc(NC(C)C)cn3n2)CC1 | -5.82% | -5.41% | -88.4% | 0.275% | -1.56% | -0.833% | 1.44% | -2.11% | 1.98% | 1.22% | -4.18%
2 | CC(C)NC(=O)Nc1ccc(CS(=O)(=O)C(C)(C)C)cc1 | -3.43% | 2.63% | 7.37% | 5.76% | -2.82% | -2.37% | 23.1% | 7.3% | 2.13% | 10.4% | -2.88%
3 | Cn1ccnc1CN1CCC2(CC1)CC(NC(=O)c1ccccn1)CO2 (configuration not stated) | -1.87% | 20.8% | -1.66% | -10.3% | 1.28% | 3.23% | 9.4% | 0.302% | -20.1% | 16.7% | -10.2%
4 | Cc1cnc(Nc2nccnc2C2CCN(C)CC2)s1 | 3.01% | 13.3% | 9.68% | -6.36% | -4.92% | 0.699% | 5.2% | 10.5% | 7.45% | 8.97% | -6.78%
5 | CC(C)NC(=O)[C@H]1C[C@@H]2[C@@H](C1)OCCN2Cc1cnn(C)c1 | -3.53% | 0% | 4.75% | 2.29% | -5.6% | -50% | 4.44% | -6.54% | 3.12% | 10% | -4.52%
6 | Cn1ccnc1N1CCN(C(=O)Cc2ccc(F)cc2)CC1 | -3.69% | 13% | 5.01% | 3.61% | 2.86% | 0.645% | 17.6% | 14.3% | 6.35% | 11.5% | -9.3%
7 | COc1ccccc1CNC(=O)N1CCCC(c2nncn2C)C1 (configuration not stated) | -3.81% | 13.2% | -5.69% | 4.78% | 0.654% | 1.08% | 6.85% | 5.9% | 7.39% | 23.5% | -3.47%
8 | O=C(O)C1CCCCN1C(=O)c1cccc(C(F)(F)F)c1 (configuration not stated) | -6.15% | 13.2% | -2.92% | 7.67% | 1.4% | -2.88% | 2.62% | -1.55% | 4.43% | 16.1% | 3.59%
9 | CC1CN(Cc2nccn2C)CCN1c1ccc2nncn2n1 (configuration not stated) | -5.26% | 10.4% | -8.38% | 12.5% | 5.62% | 2.85% | 9.29% | 7.44% | 5.83% | 21.9% | -9.26%
10 | CC(C)=CCN(C)C1CCCN(Cc2noc(C)n2)C1 (configuration not stated) | -2.36% | 18.9% | 22.7% | -3.99% | -3.06% | 1.29% | 9.7% | 15.7% | 1.98% | 13.4% | -3.38%
11 | O=c1cc2c(nn1CN1CCOCC1)CCC2 | -2.09% | 14.7% | -2.08% | -0.0396% | -0.786% | -6.87% | 11.3% | 14.3% | 6.35% | 15.4% | -8.17%
12 | Cc1ncsc1C(=O)NC1CCN(CCC(N)=O)CC1 | -5.32% | 15.6% | -3% | 11% | -2.62% | 0.356% | 4.56% | 4.69% | 4.85% | 9.76% | -1.54%
13 | CN(C)CC1CN(c2ccc(C#N)cn2)CCO1 (configuration not stated) | -4.87% | -5.26% | -3.08% | 5.48% | 3.27% | -4.32% | -5.16% | -1.95% | 2.46% | 3.7% | -8.21%
14 | CNC(=O)N1CCc2cc(C(=O)N(C)C)c(NCC3CC3)nc2CC1 | -4.82% | 8.11% | -2.71% | 2.07% | -4.4% | -0.248% | 10.7% | 18.6% | 6.45% | 16.1% | -1.72%
15 | c1nc(COCC2CC2)c2n1CCCN(CC1CC1)C2 | -8.2% | -2.67% | 1.44% | 3.77% | -2.12% | -22.4% | -0.513% | -0.93% | -1.04% | 0% | 0.35%
16 | Cc1cc(C)n(CC2CCCN2CC(=O)N(C)C)n1 (configuration not stated) | -2.72% | -2.7% | -5.85% | 20% | -2.92% | -4.01% | 9.19% | 3.86% | -0.493% | 1.24% | -0.0682%
17 | O=C(c1cn(-c2cc(N3CCSCC3)ncn2)cn1)N1CCSCC1 | -2.69% | 8.22% | -3.54% | -3.87% | 6.27% | -1.82% | 24% | -3.38% | 7.53% | 15% | -3.99%
18 | CC(C(=O)NCCCn1ccnc1)n1cc(Br)cn1 (configuration not stated) | -3.65% | 2.6% | -2.79% | 7.47% | 3.83% | -33.1% | 10.7% | -6.92% | 7.53% | 18.5% | -2%
19 | CC(=O)N1CC[C@@H]2CN(C(=O)c3ccco3)CCO[C@@H]2C1 | 0.266% | 13.3% | 8.75% | 0.752% | -4.33% | 6.29% | 12.8% | -9.46% | 3.19% | 3.85% | -2.25%
20 | O=C(c1ccc[nH]1)N1CCC(c2nccn2Cc2ccncc2)CC1 | -3.39% | 13.7% | -1.71% | 5.74% | 7.05% | 14.1% | 8.7% | 11.4% | 5.38% | 10% | -6.61%
21 | O=c1[nH]c(CCN2CCCC(Cn3cncn3)C2)nc2ccccc12 (configuration not stated) | -4.26% | 13.5% | 0.62% | 16.8% | 6.78% | 0.924% | 2.33% | 14.5% | 4.95% | 11% | -3.63%
22 | Cc1ccccc1CN1CCCN(C2CCOC2=O)CC1 (configuration not stated) | -1.89% | -18.9% | -9.35% | 10.9% | -3.3% | 1.2% | 10.4% | 0.38% | 2.46% | 3.7% | 1.51%

Reference: ChEMBL document CHEMBL3988442, “University of Dundee, Small-Polar-MMV Screening Library” (2021)
